An excerpt weighted towards active compounds, which were near 2.3% of everything screened.
Mcl-1 Bim block = inhibitors of Bim-Mcl-1 interaction, human. Q07820. Bead-based flow cytometry, Bim peptide-Mcl-1 binding. inhibition, % at 10 µM. 0.1% of 190,000 active. AID 1009; in the data active = inhibition above about 40%;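 also: 0% = no compound tracer wells and 100% = peptide blocker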
Mcl1-Bid inh = Mcl-1/Bid interaction inhibition | 0.97% of 220,000 active | inhibition, % at 21.7 µM | Q07820 | AID 1021 | TR-FRET Mcl-1/Bid-Dy647 peptide binding, 1536-well;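 active = compounds that cut the binding signal by more than half at the single screening dose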;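 also: His-tagged Mcl-1 with europium anti-His antibody binding Bid BH3 peptide; 0% = Mcl-1 plus peptide wells and 100% = peptide-only wells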
GLD-1 RNA inh = GLD-1-TGE RNA interaction inhibition (C. elegans); 0.44% of 320,000 active; inhibition, % at 5.96 µM; purified GLD-1 + fluorescein TGE RNA, fluorescence polarization; Q17339;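 active = percent inhibition above a per-plate cutoff, the plate mean of test compounds plus 3 SD, cut at about 30% in these data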;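 also: 0% = DMSO wells with GLD-1 and probe and 100% = wells lacking GLD-1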
Target sequence (Q17339 whole entry, looked up): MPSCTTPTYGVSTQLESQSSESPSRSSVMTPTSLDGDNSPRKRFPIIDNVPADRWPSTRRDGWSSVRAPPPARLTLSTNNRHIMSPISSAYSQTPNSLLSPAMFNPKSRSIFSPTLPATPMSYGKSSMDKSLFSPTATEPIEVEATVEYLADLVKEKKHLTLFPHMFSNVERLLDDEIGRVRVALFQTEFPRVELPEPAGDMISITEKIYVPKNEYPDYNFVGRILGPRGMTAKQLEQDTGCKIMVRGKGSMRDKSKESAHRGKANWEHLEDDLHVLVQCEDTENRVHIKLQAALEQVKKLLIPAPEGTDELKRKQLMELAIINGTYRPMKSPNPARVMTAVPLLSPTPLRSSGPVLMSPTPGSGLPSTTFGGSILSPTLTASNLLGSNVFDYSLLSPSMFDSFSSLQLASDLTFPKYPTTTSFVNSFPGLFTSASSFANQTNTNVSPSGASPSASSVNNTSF
Mcl1-Noxa inh = Mcl-1/Noxa interaction inhibition | Q07820 | AID 1022 | TR-FRET Mcl-1/Noxa peptide binding, 2 h | inhibition, % at 21.7 µM | 1.5% of 220,000 active;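 active = compounds that cut the protein-peptide binding signal by more than 50% relative to plate controls in a single-dose test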;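 also: His-tagged Mcl-1 with rhodamine Noxa BH3 peptide and terbium anti-His antibody; 0% = Mcl-1 plus Noxa peptide wells and 100% = peptide-only wells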
MCL1 BIM primary = disrupts human MCL1 binding to BIM-BH3 peptide; Q07820; inhibition, % at 10.9 µM; GST-MCL1 / FITC-Bim-BH3 fluorescence polarization; 0.68% of 320,000 active;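 active = inhibition above the mean inhibition of all tested compounds plus 3 SD, set per campaign, cut at about 40% in these data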;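 also: 0% = DMSO wells and 100% = unlabeled Bim-BH3 peptide control; higher means more loss of mP so more displacement of Bim peptide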
BCLXL inh = inhibitors of human Bcl-xL. 0.7% of 320,000 active. inhibition, % at 10.9 µM. Q07817. GST-Bcl-xL / FITC-Bim BH3 peptide fluorescence polarization;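 active = inhibition above the mean of all tested compounds plus 3 SD, cutoff set per campaign, cut at about 30% in these data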;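 also: 0% = DMSO wells and 100% = unlabeled Bim-BH3 peptide competitor; inhibitors lower millipolarization by displacing the labeled peptide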
Target sequence (Q07817 whole entry, looked up): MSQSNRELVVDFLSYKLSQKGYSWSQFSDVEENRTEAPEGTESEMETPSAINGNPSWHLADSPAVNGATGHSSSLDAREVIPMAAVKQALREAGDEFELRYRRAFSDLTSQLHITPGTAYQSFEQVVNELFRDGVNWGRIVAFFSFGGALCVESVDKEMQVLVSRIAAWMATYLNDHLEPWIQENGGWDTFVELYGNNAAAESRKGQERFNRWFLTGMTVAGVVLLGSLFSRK
An asterisk follows results filed as active; · = not tested or not shown.

SMILES | Mcl-1 Bim block | Mcl1-Bid inh | GLD-1 RNA inh | Mcl1-Noxa inh | MCL1 BIM primary | BCLXL inh
Cc1ccc(-c2nc3ccc(Cl)cc3c(=O)n2O)cc1 | · | · | -8.9 | · | -3.1 | -2.1
CCOc1cccc(C(=O)Nc2ccc(N3CCCC3)cc2)c1 | · | · | 0.6 | · | 0.1 | -0.2
COc1ccc(C(=O)c2sc3nc(-c4ccc(OC)cc4)ccc3c2N)cc1 | 0.0 | 23.4 | -18.3 | 77.0* | -20.8 | -4.3
CCCOc1ccc(/C=c2\sc3nc(-c4ccco4)nn3c2=O)cc1OCC | -4.0 | -12.5 | 3.5 | 11.5 | 17.4 | 2.8
O=c1oc2ccccc2c(O)c1CN1CCCCC1 | -3.0 | -7.7 | 6.1 | -1.6 | 0.7 | 4.0
Oc1c(Cl)cc(Cl)cc1/C=C/c1ccc2cccc(O)c2n1 | 2.0 | -56.3 | -54.9 | 81.5* | -4.0 | 4.2
CC(C)COC(=O)/C(C#N)=C/c1cn(Cc2ccccc2)c2ccccc12 | 40.0* | -17.1 | 0.2 | -0.5 | 5.4 | 5.8
CCN(CC)c1ccc(NC(=O)c2ccc3c(c2)c(C)c(C)n3C)cc1 | 0.0 | -4.3 | -2.9 | 76.8* | 5.8 | -5.4
COc1cc(/C=N/Nc2nn3cnnc3c3ccccc23)ccc1O | 28.0 | -7.8 | 1.2 | 68.4* | 2.4 | 9.2
O=[N+]([O-])c1ccc(-c2c[nH]c(=S)[nH]2)cc1 | · | -36.2 | -3.8 | 95.3* | 11.7 | 11.3
O=C(Nc1nncs1)c1c(F)c(F)c(F)c(F)c1F | -5.0 | 12.7 | 11.5 | 21.2 | 7.8 | 4.7
O=c1ccc(-c2ccc(S(=O)(=O)N3CCN(c4ccccc4)CC3)o2)n[nH]1 | · | · | 0.0 | · | -3.0 | -2.6
COc1cc(CC2COC(c3ccc(O)c(OC)c3)C2COC(C)=O)ccc1O (stereo unspecified) | · | -72.0 | 5.7 | 70.2* | 23.7 | 2.8
COc1cccc2sc3ccc(NCCC4CCCN4C)cc3c(=O)c12 (stereo unspecified) | · | · | 35.8* | · | 29.7 | 32.5*
COc1ccccc1CNC(=O)C1CC(c2ccc([N+](=O)[O-])cc2)=NO1 (stereo unspecified) | 0.0 | 18.4 | 8.0 | 21.6 | -4.5 | 2.3
Cc1cc(C(=O)N/N=C/c2ccc(O)c(O)c2O)c(C)n1-c1ccccc1 | 2.0 | -114.3 | · | 72.5* | · | ·
CC(C)c1[nH]nc2c1C(c1cccnc1)C(C#N)=C(N)O2 (stereo unspecified) | -2.0 | 92.3* | 6.5 | 3.1 | 0.1 | 1.7
Cc1cccn2c(=O)c(/C=C(\C#N)S(=O)(=O)c3ccccc3)c(N3CCN(Cc4ccccc4)CC3)nc12 | · | · | 10.1 | · | 30.6 | 30.6*
COc1cc(C(=O)OCC(=O)N2CCCCC2C)ccc1OCc1c(C)noc1C (stereo unspecified) | 0.0 | -12.8 | 2.7 | -6.0 | 3.9 | 1.3
CC(=O)Nc1ccc(Oc2cncc(Cl)c2)nc1 | · | 11.0 | -3.3 | 10.2 | 0.7 | 6.1
CC1(C)CC(=O)C(C(c2cccnc2)C2C(=O)CC(C)(C)CC2=O)C(=O)C1 | -30.0 | 69.4* | -7.0 | -4.6 | 9.6 | 8.0
COC(=O)c1ccsc1NC(=O)CSc1nnnn1-c1ccccc1SC | -1.0 | -12.8 | 3.9 | 2.8 | 4.4 | 2.1
COc1ccc(/C=N/NC(=O)CCOc2ccccc2C)cc1OC | -5.0 | -19.7 | -3.1 | 5.3 | 4.9 | 0.5
CC1(C(=O)NNC(=O)C2CCCCC2)CC1(Cl)Cl (stereo unspecified) | · | 99.0* | 6.6 | -13.9 | 4.3 | 6.4
COc1ccc2c(c1)CC/C(=C\Nc1ccc3c(c1)OCO3)C2=O | -4.0 | -8.9 | -33.1 | 73.4* | -26.8 | -24.3
SMILES | Mcl-1 Bim block | Mcl1-Bid inh | GLD-1 RNA inh | Mcl1-Noxa inh | MCL1 BIM primary | BCLXL inh
O=C(Cn1cnc2ccccc2c1=O)Nc1ccc(S(=O)(=O)N2CCOCC2)cc1 | -2.0 | -16.6 | 2.8 | 11.2 | 5.3 | 3.4
Cn1cccc1/C=C1\SC(=S)N(NC(=O)c2ccccc2O)C1=O | · | -24.5 | -130.8 | -2.5 | -84.9 | -50.7
CN(C=[N+](C)C)c1cccc2c1C(=O)c1ccccc1C2=O | -1.0 | -23.3 | 18.4 | 15.9 | 38.5 | 35.3*
Cc1cn(C2OC(COC(=O)c3ccccc3)C(O)C2Cl)c(=O)[nH]c1=O (stereo unspecified) | 1.0 | -35.4 | 1.8 | -0.4 | 3.0 | 2.2
Cc1cc(C(=O)Nc2cccc(S(=O)(=O)N3CCCCC3)c2)c2ccccc2n1 | 0.0 | -10.3 | -0.7 | 65.4* | 1.4 | 0.8
COc1ccc(N2C(=O)[C@@H]3[C@H](C2=O)[C@H]2c4ccccc4C=CN2[C@@H]3C(C)=O)cc1 | -1.0 | -5.5 | 22.5 | 5.5 | 26.0 | 34.0*
CS(=O)(=O)Nc1ccc(S(=O)(=O)NC2CCCCC2)cc1 | 0.0 | -18.0 | 5.2 | 7.5 | 0.1 | 1.2
COCCCn1c(=NC(C)=O)c(C#N)cc2c(=O)n3cccc(C)c3nc21 | · | -25.5 | 0.8 | 6.9 | 26.2 | 18.2
CN(CC(=O)Nc1ccccc1Cl)C(=O)COC(=O)c1cnccn1 | · | · | 1.6 | · | -6.4 | 2.2
Cc1ccccc1-n1c(C)c(C#N)c(=O)c(-[n+]2ccccc2)c1[S-] | -2.0 | -74.1 | 2.1 | 10.6 | 6.4 | 0.2
CCN(CC)c1ccc(NC(=O)OC)cc1 | 3.0 | -53.1 | -5.8 | 68.5* | -12.7 | -3.9
CCOc1[nH]n(-c2ccccc2)c(=O)c1C=Nc1ccc(Cl)cc1 | -1.0 | -4.2 | -7.3 | 24.5 | -1.4 | -0.7
Cc1cc(C)cc(C(=O)NCC(=O)OCC(=O)N2c3ccccc3NC(=O)C2(C)C)c1 | 16.0 | -23.8 | -2.3 | 54.0* | 27.5 | 6.6
Oc1[nH]c2ccccc2c1N=Nc1ccc(F)cc1 | 0.0 | -14.6 | -27.4 | 16.6 | -190.8 | -70.2
O=C(COC(=O)C1CCN(S(=O)(=O)c2cc([N+](=O)[O-])ccc2Cl)CC1)Nc1ncc(Cl)cc1Cl | 0.0 | -9.7 | 19.5 | 69.1* | 33.0 | 28.6
O=c1c(-c2ccco2)[n+]([O-])c2ccccc2n1OCc1c(F)cccc1F | · | 4.6 | 9.7 | 33.4 | -5.7 | 2.4
Nc1nn2cc(-c3ccc(Br)cc3)nc2c2ccccc12 | · | 8.8 | 5.9 | 17.0 | 2.1 | 0.6
COc1ccccc1/C=C/C=c1\sc2nc(=O)c(Cc3ccccc3)nn2c1=O | · | -34.5 | -6.5 | 50.9* | 19.6 | 6.8
Cc1ccc2[nH]c(O)c(N=Nc3nc4ccccc4s3)c2c1 | · | 50.8* | -3.0 | 95.0* | 22.5 | 10.1
Oc1[nH]c2ccccc2c1N=Nc1nc2ccccc2s1 | -2.0 | 59.1* | 1.4 | 84.4* | 27.7 | 16.0
Fc1ccccc1NC(=S)N1CCN(Cc2ccc3c(c2)OCO3)CC1 | 0.0 | 92.3* | 0.0 | 4.4 | 14.1 | 4.6
Cc1nnc(SCC(=O)Nc2cc(C(F)(F)F)ccc2Cl)n1C | · | · | 7.2 | · | 2.0 | -0.8
O=C(COC(=O)CCS(=O)(=O)c1ccc(Cl)cc1)Nc1ncc(Cl)cc1Cl | 1.0 | 93.2* | -8.1 | 12.1 | -3.1 | 4.3

Screening data from PubChem BioAssay.
